# Several values for one entry are separate records, joined by “and”; a condition that tells them apart may be missing. Equal entries are not always repeated. Records with an inconclusive call do not appear. Activity calls are given as the source filed them. How the source made its calls: active means hit-call score of the fitted dose curve at least 0.9, where 1 is the maximum; inconclusive means response in the unintended direction; inactive means score below 0.9.
# Molecular target: human Aurora Kinase A - serine/threonine-protein Kinase 6 (AurA), AURKA (gene 6790) (UniProt O14965)
# Sequence (O14965 whole entry, looked up): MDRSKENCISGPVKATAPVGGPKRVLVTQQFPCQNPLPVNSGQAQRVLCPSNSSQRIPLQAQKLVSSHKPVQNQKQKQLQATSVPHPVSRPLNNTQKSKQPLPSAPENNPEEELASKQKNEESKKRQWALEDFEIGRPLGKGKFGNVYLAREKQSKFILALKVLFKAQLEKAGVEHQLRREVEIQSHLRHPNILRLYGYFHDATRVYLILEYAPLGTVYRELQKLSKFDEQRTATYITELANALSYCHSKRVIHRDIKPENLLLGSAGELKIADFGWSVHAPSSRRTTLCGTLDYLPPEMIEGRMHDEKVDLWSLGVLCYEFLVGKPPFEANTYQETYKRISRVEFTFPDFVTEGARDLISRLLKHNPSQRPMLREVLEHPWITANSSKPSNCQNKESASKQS
# Assay: NVS_ENZ_hAurA: NovaScreen (NVS) Enzymatic Assay for human Aurora Kinase A - serine/threonine-protein Kinase 6 (AurA) (AID 2283142)
# Experimental: NVS_ENZ_hAurA is a biochemical, single-readout assay that uses extracted gene-proteins in a cell-free assay. Measurements were taken 1 hour after chemical dosing in a 384-well plate.NVS_ENZ_hAurA is one of one assay component(s) measured or calculated from the NVS_ENZ_hAurA assay. It is designed to make measurements of enzyme activity, a form of enzyme reporter, as detected with fluorescence intensity signals by Fluorescence and electrophoretic mobility shift technology.Data from the assay component NVS_ENZ_hAurA was analyzed into 1 assay endpoint. This assay endpoint, NVS_ENZ_hAurA, was analyzed in the positive analysis fitting direction relative to DMSO as the negative control and baseline of activity. Using a type of enzyme reporter, loss-of-signal activity can be used to understand changes in the enzymatic activity as they relate to the gene AURKA. Furthermore, this assay endpoint can be referred to as a primary readout, because this assay has produced multiple assay endpoints where this one serves a enzymatic activity function. To generalize the intended target to other relatable targets, this assay endpoint is annotated to the kinase intended target family, where the subfamily is serine/threonine kinase.
# Binding assays used specific radioligands (tritiated, iodinated) with non-radioactive competitive displacement ligands in agonist or antagonist protocols (as indicated) and various reference compounds and inhibitors to titrate specific binding to receptors and transporters. Most enzyme assays (CYPs, kinases, phosphatases, proteases, HDACs) used recombinant protein and specific substrates (fluorescence mostly, some colorimetric and radioactive) and inhibitors, followed by a biochemical separation of substrate and product. All assays for the biochemical HTS were initially run in duplicate at a single concentration (10 uM for CYP450 assays and 25 uM for all others). Assay-chemical combinations meeting a pre-defined threshold (e.g., 30% inhibition and other criteria defined below) were then run in singleton concentration-response format with maximum concentration of 20 uM for CYPs and 50 uM for all others. Each assay was run with positive and negative controls, and concurrent controls on every plate. The follow-up (secondary) screen tested active chemical-pairs in concentration series, as well as a few additional assays not tested in the primary screen, some selected negative inactives, and several cases re-run in the concentration series for confirmatory purposes.
Structure (SMILES),outcome,AC50
CN(C)C(=O)NC1(c2ccccc2)CCN(CCC[C@]2(c3ccc(Cl)c(Cl)c3)CCCN(C(=O)c3ccccc3)C2)CC1,inactive,–
O=C(O)Cc1cc(I)c(Oc2ccc(O)c(I)c2)c(I)c1,–,1.37 µM (active)
CN(C)c1ccc(Cc2ccc(N(C)C)cc2)cc1,inactive,–
CC1=C(/C=C/C(C)=C/C=C/C(C)=C/CO)C(C)(C)CCC1,inactive,–
FC(F)(F)C(F)(F)C(F)(F)C(F)(F)C(F)(F)C(F)(F)CCI,inactive,–
OCCOCCOCCO,inactive,–
NCCO,inactive,–
O=C(Oc1ccccc1)c1cccc(C(=O)Oc2ccccc2)c1,inactive,–
CC(C)c1ccc(C(=O)N=C(N)N)cc1S(C)(=O)=O,inactive,–
O=C(O)c1ccc2c(c1)nc(C(=O)NC1CCN(C3CC3)CC1)n2Cc1cc(-c2ccc(Cl)s2)on1,inactive,–
Cc1cc(CCN2CCN(c3nsc4ccccc34)CC2)cc2c1NC(=O)CC2(C)C,inactive,–
CC=Cc1ccc(O)c(OC)c1,inactive,–
O=C(O)c1cc(N=Nc2ccc(S(=O)(=O)Nc3ccccn3)cc2)ccc1O,inactive,–
CC(C)(C)c1csc(-c2cc3cc(OCc4ccccc4CC(=O)O)ccc3o2)n1,inactive,–
Cc1ncc([C@@H](CCCCCCc2ccc3c(n2)NCCC3)CC(=O)O)cn1,inactive,–
O=C(N[C@@H](c1ccccc1)[C@@H]1CCCCN1)c1cccc(C(F)(F)F)c1Cl,inactive,–
Cc1[nH]nc2c1N=C(c1ccccc1Cl)c1cc([N+](=O)[O-])ccc1N2,–,0.00702 µM (active)
O=c1[nH]cnc2c1ncn2[C@H]1CC[C@@H](CO)O1,inactive,–
O=C(O)Cc1cc(I)c(Oc2cc(I)c(O)c(I)c2)c(I)c1,–,0.00511 µM (active)
CN(C)c1ccc(N=NS(=O)(=O)O)cc1,inactive,–

Structure (SMILES),outcome,AC50
CN(C)C(=O)NC1(c2ccccc2)CCN(CC[C@@]2(c3ccc(F)c(F)c3)CN(C(=O)c3ccccc3)CCO2)CC1,inactive,–
CCCC(CCC)C(=O)O,inactive,–
Cc1ccc(N)cc1O,inactive,–
CC/C(=C(\c1ccccc1)c1ccc(OCCN(C)C)cc1)c1ccccc1,inactive,–
CCCCCCCCCCCCc1ccccc1S(=O)(=O)O,–,9.88 µM (active)
O=C(O)c1cccc(Oc2ccccc2)c1,inactive,–
O=C(O)C1(C(=O)Nc2ccc(Cl)cc2Cl)CC1,–,16.3 µM (active)
O=C(Nc1ccc([N+](=O)[O-])cc1Cl)c1cc(Cl)ccc1O,inactive,–
O=C(c1ccc(OCCN2CCCCC2)cc1)c1c(-c2ccc(O)cc2)sc2cc(O)ccc12,inactive,–
O=C(O)CC(O)C(=O)O (stereo not given),inactive,–
COc1ccc2sc(C(=O)Nc3nnn[nH]3)c(OC(C)C)c2c1,–,9.98 µM (active)
CN1C(=O)N(c2ccccc2Br)Cc2cnc(Nc3ccc4c(c3)OCC(CO)O4)nc21 (stereo not given),–,5.65 µM (active)
Oc1ccc2ccccc2c1,–,36.6 µM (active)
CC/C(=C(/CC)c1ccc(O)cc1)c1ccc(O)cc1,inactive,–
c1ccc2[nH]c(-c3cscn3)nc2c1,–,17 µM (active)
O=C(OCCCCCOC(=O)c1ccccc1)c1ccccc1,inactive,–
c1ccc2ccccc2c1,inactive,–
O=C(NO)C1(NS(=O)(=O)c2ccc(Oc3ccc(F)cc3)cc2)CCOCC1,inactive,–
S=C(S)NCCNC(=S)S.[Mn+2].[S-]C([S-])=NCCN=C([S-])[S-].[Zn+2],–,3.99 µM (active) and 2.8 µM (active)
CCOC(=O)C(C)(C)Oc1ccc(Cl)cc1,inactive,–
